ChEMBL document CHEMBL3433997, “St. Jude Leishmania screening dataset” (2016)

Tests used:
Type in all cases: functional
[1] = molecular target: Solute carrier family 2, facilitated glucose transporter member 1 (Homo sapiens) (UniProt P11166); assay: ST_JUDE_LEISH: Cytotoxicity at 2uM final concentration against transgenic Leishmania Mexicana promastigotes LmGLUT1 that are glucose transport deficient and complemented with the human glucose transporter GLUT1. Activity is measured by DNA content using SYBR green in vitro
[2] = molecular target: Hexose transporter 1 (Plasmodium falciparum) (UniProt O97467); assay: ST_JUDE_LEISH: Cytotoxicity at 2uM final concentration against transgenic Leishmania Mexicana promastigotes LmPfHT that are glucose transport deficient and complemented with the Plasmodium falciparum hexose transporter. Activity is measured by DNA content using SYBR green in vitro
[3] = molecular target: Glucose transporter (Leishmania mexicana) (UniProt O61059); assay: ST_JUDE_LEISH: Cytotoxicity at 2uM final concentration against transgenic Leishmania Mexicana promastigotes LmGT2 that are glucose transport deficient and complemented with the L. Mexicana glucose transporter 2. Activity is measured by DNA content using SYBR green in vitro

Chain of Solute carrier family 2, facilitated glucose transporter member 1 (Homo sapiens) (P11166 whole entry): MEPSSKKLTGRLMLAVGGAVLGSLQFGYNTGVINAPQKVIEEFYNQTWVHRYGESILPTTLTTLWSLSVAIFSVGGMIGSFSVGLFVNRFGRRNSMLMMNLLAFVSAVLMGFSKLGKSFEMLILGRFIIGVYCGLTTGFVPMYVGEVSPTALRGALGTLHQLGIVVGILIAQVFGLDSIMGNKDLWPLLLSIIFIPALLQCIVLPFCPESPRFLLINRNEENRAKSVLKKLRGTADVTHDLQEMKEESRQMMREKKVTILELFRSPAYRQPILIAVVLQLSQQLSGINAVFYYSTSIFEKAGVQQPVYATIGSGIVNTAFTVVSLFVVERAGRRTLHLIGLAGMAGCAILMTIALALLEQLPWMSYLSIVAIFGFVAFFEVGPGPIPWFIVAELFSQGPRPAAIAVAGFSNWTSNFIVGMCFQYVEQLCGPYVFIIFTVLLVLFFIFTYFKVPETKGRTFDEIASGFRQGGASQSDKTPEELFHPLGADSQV

SMILES	inhibition [1] [%]	inhibition [2] [%]	inhibition [3] [%]
COc1ccc(-c2ccc(Nc3cccc(S(=O)(=O)CCN4CCC(CCN(C)C)CC4)c3)nc2)cn1	-2.17	-1.68	1.63
O=c1c(NCCCN(Cc2ccc(F)cc2)c2ccccn2)c(NCc2ccncc2)c1=O	4.35	3.53	5.17
CCN1CCC(N(Cc2ccc(-c3ccc(C(F)(F)F)cc3)cc2)C(=O)Cn2c(CCc3cccc(F)c3F)cc(=O)c3c2CCC3)CC1	1.27	0.83	0.64
COCCCC1C(=O)OC2CCCC21 (stereo not given)	0.19	3.28	2.52
CCCCOc1c(CNCCCCCCNCc2ccc3ccccc3c2OCCCC)ccc2ccccc12	99.5	49.1	85.2
O=C(NC1CCN(c2ccnc3cc(Cl)ccc23)C1)c1ccccc1F (stereo not given)	1.93	2.22	2.72
O=C(Nc1ccc(CCN2CCC(c3nc(COCC(F)(F)F)c(-c4ccccc4)o3)CC2)cc1)c1ccc(F)cc1	2.62	2.23	-0.66
CS(=O)(=O)c1ccc(CCNCc2ccc(-c3ccc(CN(C(=O)C4CC(=O)c5ccccc54)C4CCN(Cc5ccccc5)CC4)cc3)nc2)cc1 (stereo not given)	1.6	1.34	2.34
COc1ccc2nccc([C@@H](O)CN3CCC(NC(=O)c4ccc(CN5CCN(c6cccc(C)c6)CC5C)cc4)CC3)c2c1 (stereo not given in full)	4.12	1.46	-3.5
N#Cc1cccc(Nc2nccc(NCC(O)c3ccc(C(F)(F)F)cc3)n2)c1 (stereo not given)	3.05	3.09	0.03
O=C(O)CNCC(O)c1ccccc1 (stereo not given)	0.32	-0.04	0.29
CN(C)CCOc1cccc(NC(=O)Nc2ccc(-c3ccccc3)cc2)c1	2.67	1.78	1.53
Cc1cccc2nc(-c3cccc(-c4ccc(CNCc5ccccc5)cc4)c3)[nH]c12	5.37	3.63	1.78
O=C(Nc1cccc(-c2cccc(-c3ccc(F)cc3)n2)c1)c1ccc([N+](=O)[O-])o1	9.83	11.4	1.35
Cc1ccc(NC(=O)Nc2cccc(Cl)c2)cc1-c1ccc(C(=O)Nc2ccncc2)cc1	-1.84	-1.56	-1.5
O=C(Nc1cccc(OC2CCN(Cc3ccsc3)CC2)c1)c1ccc(C(F)(F)F)cc1	0.75	-0.04	-1.05
O=C(C1CCCC1)N1CCOC(CCN2CCC(c3ccccc3)CC2)(c2ccc(Cl)c(Cl)c2)C1 (stereo not given)	11.9	11.5	11.7
Cc1nc2nc(N)nc(N)c2c(C)c1Cc1ccc(C#N)cc1	0.34	4.37	-0.44

SMILES	inhibition [1] [%]	inhibition [2] [%]	inhibition [3] [%]
N#Cc1ccc(C(=O)Nc2cc(-c3cccc(O)c3)cc3[nH]ncc23)cc1	2.57	2.33	0.89
CNCc1cccc2nc(-c3ccc(Cc4cc(Cl)ccc4OCC(C)C)o3)[nH]c12	4.31	2.61	3.52
N#Cc1ccc(N/C(=N\c2cccc(Cl)c2Cl)NCc2ccc(Cl)cc2Cl)c(O)c1	9.71	9.71	9.16
COc1ccc2nccc([C@@H](O)CN3CCC(NCCNc4cccc(F)c4)CC3)c2c1	6.07	11.1	0.95
O=C(NCCN1Cc2ccccc2C1=O)c1ccc(Oc2ccc(C(=O)NCCN3Cc4ccccc4C3=O)cc2)cc1	-0.35	0.02	-0.4
FC(F)c1nc2ccccc2n1-c1nc(N2CCOCC2)nc(N2CCOCC2)n1	2.11	2.9	3.12
CN(C)Cc1ccc(-c2ccc(NC(=O)c3ccc4c(=O)n(Cc5ccoc5)cnc4c3)cc2)cc1	1.36	1.35	-0.37
CCNc1cc(C(=O)N[C@@H](Cc2ccccc2)[C@H](O)CNCCC(C)c2ccccc2)cc(N2CCCC2=O)c1 (stereo not given in full)	4.77	5.96	1.33
O=C(/C=C/c1ccc(Cl)c(Cl)c1)N1CCC(CCN2CCc3[nH]c4ccccc4c3C2)CC1	12.4	5.55	4.33
COc1ccc(Nc2c3ccc(Cl)cc3nc3ccc(OC)cc23)cc1	2.45	4.25	0.01
CNC(=O)c1ccc2nc(C3CC3)n(CC3CCN(S(=O)(=O)c4cccc(Cl)c4)CC3)c2c1	1.69	1.44	2.49
COc1cccc2c(NN=Cc3ccccc3Cl)cc(C)nc12	48	63.1	21.7
COc1ccc(CN(C)C(=O)CCNS(=O)(=O)c2ccc3c(c2)OCCCO3)cc1F	5.25	6.84	7.12
COc1cccc2cc(C(=O)N[C@@H](CC(C)C)C(=O)N[C@H](C=NN(C)C(=O)OC(C)(C)C)Cc3ccccc3)oc12	5.65	7.62	5.03
Clc1ccc(-c2nc(-c3ccncc3)c[nH]2)cc1Cl	0.68	0.78	-0.87
CCn1ccc2c(N3CCCS3(=O)=O)cc(C(=O)N[C@@H](Cc3ccccc3)[C@H](O)CNC3CCCCC3)cc21	-0.74	1.64	5.33
COc1cc(C)nc2ccc(NC(=O)COCC(=O)Nc3ccc4nc(C)cc(OC)c4c3)cc12	4.3	3.83	3.64
